Screens deposited in PubChem BioAssay by several laboratories.
FadD28 binding – blocks FadD28 binding to the bisubstrate probe; fluorescence polarization; AID 588549; 360,000 tested, 0.22% active; inhibition, % at 12.5 µM; in the data active means inhibition above about 8.5%, passing the limit was not always enough
FBA Mtb inh – inhibitors of M. tuberculosis fructose-bisphosphate aldolase; 360,000 tested, 2.3% active; AID 588726; purified M. tuberculosis FBA, fluorescence read-out; P9WQA3; inhibition, % at 1 µM; in the data active means inhibition above about 27%;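 further: 0% = vehicle and 100% = reference inhibitor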
Target sequence (P9WQA3 whole entry, looked up): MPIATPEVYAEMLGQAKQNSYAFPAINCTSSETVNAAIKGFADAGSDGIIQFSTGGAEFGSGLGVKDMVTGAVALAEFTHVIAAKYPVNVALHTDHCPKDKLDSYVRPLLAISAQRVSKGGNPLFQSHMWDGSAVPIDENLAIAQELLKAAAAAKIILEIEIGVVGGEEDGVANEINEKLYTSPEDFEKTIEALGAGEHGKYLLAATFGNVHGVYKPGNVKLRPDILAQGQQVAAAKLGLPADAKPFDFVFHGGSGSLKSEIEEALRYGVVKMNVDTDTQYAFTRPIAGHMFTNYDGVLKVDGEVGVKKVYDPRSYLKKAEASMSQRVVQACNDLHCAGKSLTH
BioA inh – inhibitors of Mycobacterium tuberculosis BioA enzyme; 360,000 tested, 0.096% active; purified M. tuberculosis BioA enzyme, plate reader; inhibition, % at 9.99 µM; in the data active means inhibition above about 40%
GDH-TPI counter – counter-screen for M. tuberculosis FBA inhibitors: GDH-TPI coupled enzymes | GDH-TPI coupled enzyme counterscreen, NADH absorbance | inhibition, % at 4.8 µM | 360,000 tested, 1.2% active | AID 588335; in the data active means inhibition above about 30%;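 further: 0% = DMSO wells and 100% = wells lacking the enzyme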
Rv3671c protease – inhibits the M. tuberculosis serine protease Rv3671c; inhibition, % at 5.96 µM; 320,000 tested, 0.048% active; in the data active means inhibition above about 38%;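 further: extracellular domain of Rv3671c used as enzyme; 0% = enzyme with DMSO and 100% = no enzyme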
The depositor's hits bear a star; u = inconclusive; x = not tested or not shown; + = active, no number; ! = a repeat was not active. An excerpt weighted towards active compounds, which were near 3% of everything screened.

SMILES | FadD28 binding | FBA Mtb inh | BioA inh | GDH-TPI counter | Rv3671c protease
CCC1(C)Cc2ccccc2-c2nc(NCCO)[nH]c(=O)c21 (stereo unspecified) | u | 170.6* | 5.8 | 16.3 | 1.2
Cc1ccc2oc(C(=O)NCCCN3CCOCC3)c(C)c2c1 | -4.1 | 14.9 | -0.2 | -2.1 | 2.9
CSc1nncn1/N=C/c1ccc2c(c1)OCO2 | 1.7 | 0.6 | -0.1 | 35.1* | -9.4
N#Cc1nc(-c2ccccc2F)oc1NCCc1ccccc1 | 0.0 | 122.4* | 1.5 | -4.8 | -7.9
Cc1ccc(S(=O)(=O)N(C)C[C@H]2Oc3ncc(-c4ccncc4)cc3C(=O)N([C@H](C)CO)C[C@@H]2C)cc1 | x | x | 0.4 | x | x
Cc1cccc2cc(-c3nc4ccc(C(=O)O)cc4[nH]3)c(=O)oc12 | -20.9 | 34.2* | -1.5 | 31.0* | -23.5
c1ccc2c(c1)CCCN2c1nc2ccccc2n2cnnc12 | -1.3 | 2.2 | 0.7 | 35.7* | 7.9
c1cncc(-c2nc3ccccc3[nH]2)c1 | 0.0 | 4.4 | x | 10.5 | 0.3
CC(C)c1ccc(/C=N/Nc2ccc(C(=O)O)cc2)cc1 | 0.9 | -1.4 | x | 31.0* | 3.3
CCN(CC)c1ccc(C(=O)N/N=C(\C)c2ccc(O)cc2)cc1 | -0.5 | -1.1 | x | 33.8* | 5.7
O=C(O)CCn1cc(C2CC(c3ccccc3)=NN2c2ccccc2)c(-c2ccccc2)n1 (stereo unspecified) | 0.5 | + | 3.5 | 9.4 | 17.6
CCN1C(=O)/C(=C\N(C)C)NC1=S | 0.0 | -3.6 | x | 33.6* | -5.2
C[C@@H]1CN([C@@H](C)CO)C(=O)c2cc(NC(=O)Nc3cccc4ccccc34)ccc2O[C@@H](C)CCCCO[C@H]1CN(C)C(=O)Cc1ccccc1 | x | x | -2.7 | x | x
Cc1cc(OCC(=O)NCC2CCC(C(=O)O)CC2)c2c(C)c(C)c(=O)oc2c1 (stereo unspecified) | -2.5 | 21.1 | -0.8 | 5.9 | 4.6
Nc1ccc(C(=O)N/N=C\C=C\c2cccc([N+](=O)[O-])c2)cc1 | 1.7 | -4.7 | x | 42.6* | -0.9
CCc1nn2c(N)c(/C=C3\C=Nc4ccccc43)c(=O)nc2s1 | 0.1 | 2.6 | -2.9 | 33.3*! | 2.6
COc1ccc(CN(C)C[C@H]2Oc3c(NC(=O)c4cc(C)nn4C)cccc3C(=O)N([C@H](C)CO)C[C@@H]2C)cc1 | x | x | -0.2 | x | x
O=c1oc(-c2ccccc2)cc(Cl)c1Cl | -0.5 | 11.8 | -0.6 | 17.1 | -12.3
O=S(=O)(c1ccccc1)n1ccc(-c2cnc(-c3ccccc3)s2)n1 | -4.0 | 2.0 | -0.2 | 5.2 | -5.0
O=C(N/N=C/c1ccncc1)c1sc2ccccc2c1Cl | 0.2 | -0.3 | -3.0 | 22.8 | -2.5
Cc1noc(C)c1S(=O)(=O)Nc1ccc2c(c1)C(=O)N([C@H](C)CO)C[C@H](C)[C@H](CN(C)C(=O)Nc1cccc3ccccc13)OCCCC[C@H](C)O2 | x | x | -0.7 | x | x
C[C@@H]1CN([C@H](C)CO)C(=O)c2cc(/C=C/c3ccccc3)cnc2O[C@H]1CN(C)C(=O)C1CCC1 | x | x | 5.9 | x | x
O=C(CNS(=O)(=O)c1ccc([N+](=O)[O-])cc1)N/N=C\c1ccc(O)cc1 | 3.0 | -0.9 | -0.6 | 9.3 | -2.4
CCN(CC)c1ccc(C=Nc2cc(C)ccc2C)c(O)c1 | -0.8 | -2.0 | -3.6 | 38.0* | -2.2
O=c1[nH]c(NCCO)nc2c1C1(CCCC1)Cc1ccccc1-2 | -3.6 | 112.5* | 2.8 | 8.9 | -0.9
SMILES | FadD28 binding | FBA Mtb inh | BioA inh | GDH-TPI counter | Rv3671c protease
COC(=O)C1=C(C)NC2=C(C(=O)CCC2)C1c1ccc(-c2ccsc2C(=O)OC)o1 (stereo unspecified) | -1.4 | 1.9 | x | 49.7* | 2.0
CC1=CC(c2ccc(Cl)cc2)n2nc(NC(=O)c3ccccc3)nc2N1 (stereo unspecified) | -4.4 | 14.9 | 11.9 | 9.7 | -3.0
O=c1oc2c(CN3CCOCC3)c(O)ccc2c2ccccc12 | 1.2 | -3.8 | 3.4 | 5.0 | 3.8
C/C=C/c1ccc([C@H]2[C@@H](CNC(=O)c3ccccc3)N(C(C)=O)[C@H]2CO)cc1 | x | x | -2.4 | x | x
COCC(=O)Nc1ccc2c(c1)[C@H]1C[C@H](CC(=O)NCc3ccc(-c4ccccc4)cc3)O[C@H](CO)[C@H]1O2 | x | x | -1.7 | x | x
O=C(CCN1CCCCC1)N[C@@H]1CC[C@H](CC(=O)N2CCC(Cc3ccccc3)CC2)O[C@H]1CO | x | x | -0.3 | x | x
O=C(O)c1cccc(-c2ccccc2)c1O | -4.2 | 116.3* | -0.8 | -3.9 | x
COc1cc(/C=N/n2nnnc2N)ccc1O | -0.9 | 2.3 | 1.3 | 43.6* | 0.4
Oc1cccc(/C=N/Nc2ncnc3c2ncn3Cc2ccccc2)c1 | -2.9 | 2.0 | -1.7 | 36.7* | 1.1
O=C(Cc1cscn1)c1ccc(O)cc1O | -1.0 | -1.4 | -1.2 | 37.5* | 0.7
CCOc1cc(S(=O)(=O)NCCc2cccc(C)c2)c(OCC)cc1-n1cnnn1 | -1.8 | 40.5* | -0.2 | -0.9 | 5.6
C=C(C)Cn1c2ccc(NC(=O)CCc3cccc(Cl)c3)cc2c(=O)n1C | -3.5 | + | -0.1 | 4.9 | x
CSc1nncn1/N=C/c1ccc([N+](=O)[O-])cc1 | -4.4 | -0.9 | x | 1.9 | -5.5
Cn1ccc2c(/C=C/c3ccc(F)cc3)cc3c(c21)C1CCC3O1 (stereo unspecified) | 1.8 | 139.9* | -0.6 | x | x
CCn1cc(/C=C(\NC(=O)c2ccccc2)C(=O)NCCN2CCOCC2)c2ccccc21 | -1.1 | -4.0 | -1.7 | 47.8* | x
CO[C@H]1CN(C)C(=O)c2ccc(NC(=O)C3CC3)cc2OC[C@H](C)N(C(=O)NC(C)C)C[C@H]1C | x | x | -1.9 | x | x
COc1cc(C(=O)NN=Cc2ccc(N(C)C)cc2)cc(OC)c1OC | -3.5 | -2.0 | 0.9 | 42.5* | x
C=CCOc1ccc(/C=N/NC(=O)c2cc3c(OC)cc(OC)cc3[nH]2)cc1 | -3.6 | 9.0 | -1.1 | 31.7* | -15.0
COc1cccc2c1cc1c(=O)n(CC(=O)NCCCc3ccccc3)nc(C)n12 | 0.1 | 13.9 | -2.4 | 2.5 | -4.0
COCC(=O)N(C)C[C@H]1Oc2ncc(-c3ccccc3F)cc2C(=O)N([C@@H](C)CO)C[C@H]1C | x | x | -2.8 | x | x
CCCCn1c(NC(=O)c2ccccc2)c(C#N)c2nc3ccccc3nc21 | -1.6 | 19.9 | -0.5 | 15.1 | x
Cn1c(=O)c2cc(NC(=O)Cc3ccccc3F)ccc2n1-c1ccc(C(C)(C)C)cc1 | -3.1 | 26.6 | -1.1 | 10.8 | x
